In the supplement of paper PMC6555819:

Tested on: RARa homodimer (NR concentration 270 nM)
Assay: PBM binding z-score (relative to random genomic background probes); higher = stronger binding; sequences stand for … in GC…GCGATTGACAGCGTAGAATGAAGG
Summary of the method: (§1)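 Random background probes are the reference for binding z-scores. These scores derive from regression-normalized fluorescence on custom Agilent 4×180K protein-binding microarrays incubated 1 h with ligand-free nuclear receptor dimers. Binding was detected with antibodies against each partner (one per run).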

Row | Sequence | PBM binding z-score
1 | CTGAGTAGGTTACGAGGGGGCATTCAGTGCGAAT | 0.52
2 | TCGAGTAGTTTACGGGGGCATTCAGGGATGAAGA | -0.25
3 | CTCTGTAGGTTAAGGGGGTCATTCAGTTTGAAAG | 1.78
4 | CTATGTAGGTTAAGGGGGGCATTCAGTTTGAAAG | 3.91
5 | CTATGCAGGTTAAGGGGGTCATTCAGTTTGAAAG | 1.66
6 | CCGAGTAGGTTACGAGAGGGCATTCAGTGCGAAT | -0.345
7 | CTATGTAGGTTAAGGGGGTCGTTCAGTTTGAAAG | 1.49
8 | CTATGTCGGTTAAGGGGGTCATTCAGTTTGAAAG | 4.21
9 | TCGAGGAGGTTACGGGGGCATTCAGGGATGAAGA | 0.971
10 | TCGAGTAGGTTACAGGGGCATTCAGGGATGAAGA | 0.487
11 | TCGAGTAGGTTACGGGGGCATTTAGGGATGAAGA | 0.213
12 | CTATCTAGGTTAAGGGGGTCATTCAGTTTGAAAG | 2.58
13 | CTATGTAGGTTAAGGGGGTCATTCAATTTGAAAG | 1.49
14 | CCGAGTTGGTTACGAGGGGGCATTCAGTGCGAAT | 0.677
15 | CTATGTATGTTAAGGGGGTCATTCAGTTTGAAAG | 3.39
16 | TCGAGTAGGTTACCGGGGCATTCAGGGATGAAGA | -0.856
17 | TCTAGTAGGTTACGGGGGCATTCAGGGATGAAGA | 1.37
18 | TCGAGTAGGTTACGGGGCCATTCAGGGATGAAGA | -0.208
19 | CCGGGTAGGTTACGAGGGGGCATTCAGTGCGAAT | 0.857
20 | TCGAGTAGGTTACGGGGGCATTCAAGGATGAAGA | 0.0228

Row | Sequence | PBM binding z-score
21 | CTAAGTAGGTTAAGGGGGTCATTCAGTTTGAAAG | 1.86
22 | TCGAGTAGCTTACGGGGGCATTCAGGGATGAAGA | -0.926
23 | TCGAGTAGGTTACGGGGGCATTCACGGATGAAGA | 0.0892
24 | CTATGTAAGTTAAGGGGGTCATTCAGTTTGAAAG | 2.58
25 | CTATGTAGGTTATGGGGGTCATTCAGTTTGAAAG | 1.72
26 | TCGAGTAGGTTACGGGGGCATTCCGGGATGAAGA | 0.0892
27 | CTATGTAGGTTAAGGGGGTCATTCACTTTGAAAG | 1.84
28 | TCGAGTAGGTTATGGGGGCATTCAGGGATGAAGA | 0.33
29 | CCGAGTAGGATACGAGGGGGCATTCAGTGCGAAT | -0.298
30 | CTATGTAGGTTAAGGGGGTCATTCAGTTTGAAAG | 1.81
31 | TCGAGTAGGTTACGGGGGCGTTCAGGGATGAAGA | 0.56
32 | TCGAGTAGGTTACGGGGGCATTAAGGGATGAAGA | 0.727
33 | CCGAGTAGGTTATGAGGGGGCATTCAGTGCGAAT | 0.734
34 | CCGAGTAGCTTACGAGGGGGCATTCAGTGCGAAT | -0.103
35 | TCGAGTAGGTTACGGGGGTATTCAGGGATGAAGA | 0.925
36 | CCGTGTAGGTTACGAGGGGGCATTCAGTGCGAAT | 1.33
37 | CTATGTAGGGTAAGGGGGTCATTCAGTTTGAAAG | 1.26
38 | CTATGTAGGTTAAGGGTGTCATTCAGTTTGAAAG | 0.262
39 | CCTAGTAGGTTACGAGGGGGCATTCAGTGCGAAT | 1.46

Tested on: RARb:RXRa (NR concentration 270 nM, RXRa partner concentration 90 nM)
Assay: as above
Summary of the method: as §1

Row | Sequence | PBM binding z-score
40 | CTGAGTAGGTTACGAGGGGGCATTCAGTGCGAAT | 2.26
41 | TCGAGTAGTTTACGGGGGCATTCAGGGATGAAGA | 2
42 | CTCTGTAGGTTAAGGGGGTCATTCAGTTTGAAAG | 3.6
43 | CTATGTAGGTTAAGGGGGGCATTCAGTTTGAAAG | 3.35
44 | CTATGCAGGTTAAGGGGGTCATTCAGTTTGAAAG | 3.52
45 | CCGAGTAGGTTACGAGAGGGCATTCAGTGCGAAT | 1.66
46 | CTATGTAGGTTAAGGGGGTCGTTCAGTTTGAAAG | 2.37
47 | CTATGTCGGTTAAGGGGGTCATTCAGTTTGAAAG | 3.57
48 | TCGAGGAGGTTACGGGGGCATTCAGGGATGAAGA | 3.42
49 | TCGAGTAGGTTACAGGGGCATTCAGGGATGAAGA | 1.59
50 | TCGAGTAGGTTACGGGGGCATTTAGGGATGAAGA | 2.56
51 | CTATCTAGGTTAAGGGGGTCATTCAGTTTGAAAG | 3.68
52 | CTATGTAGGTTAAGGGGGTCATTCAATTTGAAAG | 3.55
53 | CCGAGTTGGTTACGAGGGGGCATTCAGTGCGAAT | 1.31
54 | CTATGTATGTTAAGGGGGTCATTCAGTTTGAAAG | 3.74
55 | TCGAGTAGGTTACCGGGGCATTCAGGGATGAAGA | 1.22
56 | TCTAGTAGGTTACGGGGGCATTCAGGGATGAAGA | 3.21
57 | TCGAGTAGGTTACGGGGCCATTCAGGGATGAAGA | 1.44
58 | CCGGGTAGGTTACGAGGGGGCATTCAGTGCGAAT | 2.21
59 | TCGAGTAGGTTACGGGGGCATTCAAGGATGAAGA | 2.59

Row | Sequence | PBM binding z-score
60 | CTAAGTAGGTTAAGGGGGTCATTCAGTTTGAAAG | 3.43
61 | TCGAGTAGCTTACGGGGGCATTCAGGGATGAAGA | 0.94
62 | TCGAGTAGGTTACGGGGGCATTCACGGATGAAGA | 2.51
63 | CTATGTAAGTTAAGGGGGTCATTCAGTTTGAAAG | 3.35
64 | CTATGTAGGTTATGGGGGTCATTCAGTTTGAAAG | 3.67
65 | TCGAGTAGGTTACGGGGGCATTCCGGGATGAAGA | 2.51
66 | CTATGTAGGTTAAGGGGGTCATTCACTTTGAAAG | 3.4
67 | TCGAGTAGGTTATGGGGGCATTCAGGGATGAAGA | 2.13
68 | CCGAGTAGGATACGAGGGGGCATTCAGTGCGAAT | 0.887
69 | CTATGTAGGTTAAGGGGGTCATTCAGTTTGAAAG | 3.73
70 | TCGAGTAGGTTACGGGGGCGTTCAGGGATGAAGA | 2.23
71 | TCGAGTAGGTTACGGGGGCATTAAGGGATGAAGA | 2.59
72 | CCGAGTAGGTTATGAGGGGGCATTCAGTGCGAAT | 2.06
73 | CCGAGTAGCTTACGAGGGGGCATTCAGTGCGAAT | 0.8
74 | TCGAGTAGGTTACGGGGGTATTCAGGGATGAAGA | 2.07
75 | CCGTGTAGGTTACGAGGGGGCATTCAGTGCGAAT | 2.47
76 | CTATGTAGGGTAAGGGGGTCATTCAGTTTGAAAG | 3.72
77 | CTATGTAGGTTAAGGGTGTCATTCAGTTTGAAAG | 1.56
78 | CCTAGTAGGTTACGAGGGGGCATTCAGTGCGAAT | 2.32
